{"source": "the OligoGym collection"}
{"target": "JDP2", "experiment": "pooled miR-30 sensor sort-seq; sequence = guide strand", "details": "shRNA"}
{"sequence": "TAAACATTCGGTGAGTATGTGC", "sensor-assay potency score (higher = more potent)": -0.401}
{"sequence": "TCTTCTTGTTCCGGCATCGGGC", "sensor-assay potency score (higher = more potent)": -0.866}
{"sequence": "TTTGGTTGCAACTCATGGCTTT", "sensor-assay potency score (higher = more potent)": 0.0923}
{"sequence": "TAGCTCACTTTTCACGGGCTGG", "sensor-assay potency score (higher = more potent)": -0.699}
{"sequence": "TATACTGTATCACATCGAGTGA", "sensor-assay potency score (higher = more potent)": -0.648}
{"sequence": "TTTCCTTCGCTCCTCTTCCTCA", "sensor-assay potency score (higher = more potent)": -0.612}
{"sequence": "ATAACAAACAAACCATAGCATA", "sensor-assay potency score (higher = more potent)": -1.75}
{"sequence": "TACTGTATCACATCGAGTGATT", "sensor-assay potency score (higher = more potent)": -0.618}
{"sequence": "TTTCATTCTGAGTTCCATCCTC", "sensor-assay potency score (higher = more potent)": 0.428}
{"sequence": "TTAGGAGTTACACACAACGGCC", "sensor-assay potency score (higher = more potent)": -1.56}
{"sequence": "TTTATACTGTATCACATCGAGT", "sensor-assay potency score (higher = more potent)": -0.987}
{"sequence": "TATCTGTTCATAACAAACAAAC", "sensor-assay potency score (higher = more potent)": -1.71}
{"target": "JMJD1C", "experiment": "pooled miR-30 sensor sort-seq; sequence = guide strand", "details": "shRNA"}
{"sequence": "ATCTATTCTAACTACTCCGTTT", "sensor-assay potency score (higher = more potent)": -1.09}
{"sequence": "TTCAATTTTAAAACAACTGTTT", "sensor-assay potency score (higher = more potent)": -0.691}
{"sequence": "TATCTCTAGAACTCTTCCTTTC", "sensor-assay potency score (higher = more potent)": -0.557}
{"sequence": "ATTGACAGAACTTATCACCTAT", "sensor-assay potency score (higher = more potent)": 0.441}
{"sequence": "TAGTCTTGAAGTCTTCTCCTGA", "sensor-assay potency score (higher = more potent)": 0.704}
{"sequence": "TTAACTTGTTATCTGTGCCTAC", "sensor-assay potency score (higher = more potent)": 0.548}
{"sequence": "TATCTTGTCAACATCTTTCCCA", "sensor-assay potency score (higher = more potent)": 0.56}
{"sequence": "TTTACATTTATCTTGGAGGTTT", "sensor-assay potency score (higher = more potent)": -0.435}
{"sequence": "TTTATCTCTAGAACTCTTCCTT", "sensor-assay potency score (higher = more potent)": 0.72}
